Measurements: PubChem BioAssay (NCATS)
Results filed as inconclusive are left out. Active and inactive are the calls of the source. Calls come from the whole dose curve; as a rule, active = well fitted inhibition curve with a large enough effect; inconclusive = small, poorly fitted or top-dose-only effect; inactive = no such curve, though single readings can be large or run the other way.

experiment: Primary qHTS for inhibitors of La Crosse Virus (LACV) - induced cell death in SH-SY5Y cells (AID 1508616); settings: SH-SY5Y LACV cytopathicity rescue, ATP luminescence, 6 d; series mostly up to 9.63 µM; activity change: at the top concentration;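 note: top concentration of the series differs between compounds; 0% = infected DMSO wells and 100% = uninfected DMSO wells; higher means more rescue of cells from virus-induced death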
Text: Assay Provider: Karin Peterson Ph.D.
National Institute of Allergy and Infection Diseases, National Institute of Health
La Crosse Virus (LACV) is a California serogroup mosquito-borne arbovirus, family Peribunyaviridae, which is an endemic pathogen in North America and can induce a rare, life-threatening neurological disease in children. LACV was first isolated in the early 1960s, from a summer "rural encephalitis" case in La Crosse, Wisconsin, USA. Since then, LACV encephalitis cases have been found in more than twenty states, with most cases in the Mississippi and Ohio River basins. The life cycle of LACV is maintained between the vector, the eastern tree-hole mosquito Aedes triseriatus, and vertebrate hosts including eastern gray squirrels (Sciurus carolinensis) and chipmunks (Tamiasstriatus grinseus). […] Most LACV infections in humans are asymptomatic or induce mild clinical symptoms of fever, headache, lethargy and vomiting. However, in some cases LACV can cause severe neuroinvasive disease, including encephalitis, meningitis, and meningoencephalitis, requiring hospitalization. To date, there is neither a licensed vaccine nor a Food and Drug Administration (FDA) approved antiviral therapy available to prevent or treat LACV encephalitis. The primary treatment for viral encephalitis is palliative care due to the lack of therapeutics. In the current study, we conducted a screen of 4,096 FDA approved and bioactive small molecules against LACV, by screening for rescue of LACV-induced cell death in SH-SY5Y cells.
LACV-induced cytopathicity assay
SEQUENCE No. (1,2, 3, etc.); […] (e.g., Cells, Incubation, Reagent, etc.); VALUE and DESCRIPTION.
1. Reagent; 2 uL; Cell solution.
3. Compounds; 23nL; Compound library
4. Reagent; 12 uL; LACV virus
6. Reagent; 24 uL; ATPLite (PerkinElmer)
7. Time; 5 min; Room temperature
8. Detection; Luminescence; View
NOTES (numbers refer to sequence above)
1. Seed 6000 SH-SY5Y cells (ATCC CRL-2266) in 2 microL/well media (DMEM/F12 10% FBS, 1x L-Glutamine, 1x Pyruvate, 1x NEAA, 1x Pen/Strep) in 384-well assay plates (tissue culture treated, white, solid bottom).
2. Incubate at 37 degrees C with 5% CO2 for 24 hr.
3. Dispense 23 nL/well compounds in DMSO via pin transfer.
4. Dispense 12 microL/well of LACV (LACV/human/1978) in media at 0.01 MOI.
5. Incubate at for 6 days at 37C 5% CO2
6. Dispense 24 microL/well of ATPLite 1step Luminescence assay system (PerkinElmer).
7. Incubate for 5 min at room temperature.
8. Read luminescence signal (Viewlux plate reader, PerkinElmer). Data was normalized with DMSO control wells containing LACV as 0%, and DMSO control wells without virus as 100%.

SMILES	activity change
CCc1ccc(/C=C2/SC(=S)NC2=O)cc1	23.5% (inactive)
S=C(Nc1ccccc1)Nc1nccs1	-11.9% (inactive)
O=C1c2ccccc2C(=O)c2c(NCCc3ccc(O)cc3)ccc(NCCc3ccc(O)cc3)c21	58.6% (inactive)
CS(=O)(=O)c1ccc(-c2cn3ccccc3n2)cc1	19.5% [at 4.29 µM] (inactive)
Nc1ccc(N)c([N+](=O)[O-])c1	22.6% [at 8.54 µM] (inactive)
CCN(CC)c1ccc(C(=C2C=CC(=[N+](CC)CC)C=C2)c2cc(S(=O)(=O)O)ccc2S(=O)(=O)[O-])cc1	-16.7% [at 4.29 µM] (inactive)
C/C=C/CC(C)C(O)C1C(=O)NC(CC)C(=O)N(C)CC(=O)N(C)C(CC(C)C)C(=O)NC(C(C)C)C(=O)N(C)C(CC(C)C)C(=O)NC(C)C(=O)NC(C)C(=O)N(C)C(CC(C)C)C(=O)N(C)C(CC(C)C)C(=O)N(C)C(C(C)C)C(=O)N1C (configuration not stated)	13.4% (inactive)
C[C@H](Cc1ccccc1)Nc1ncnc2c1ncn2[C@@H]1O[C@H](CO)[C@@H](O)[C@H]1O	-16.8% (inactive)
N#C/C(=C\c1ccc(O)c(O)c1)C(=O)Nc1ccccc1	-10.2% (inactive)
O=Nc1c(-c2c(O)[nH]c3ccccc23)[nH]c2ccccc12	22.4% (inactive)
Nc1c(S(=O)(=O)O)cc(Nc2ccc(Nc3nc(Cl)nc(Nc4ccc(S(=O)(=O)O)cc4)n3)c(S(=O)(=O)O)c2)c2c1C(=O)c1ccccc1C2=O	2.43% (inactive)
Cc1cccc(/C=C/c2ccccc2)n1	2.99% (inactive)
